Results with a measured potency or affinity are listed apart. Inconclusive results are not listed.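 The calls were made as follows: active = a valid curve of falling signal whose half-effect concentration is at most ten times the top tested dose; inconclusive = flat curve at 30 to 70% inhibition, or poor fit; inactive = signal rise, flat within 30%, or potency beyond limit.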
Each compound was assayed against Scavenger receptor class B member 1 (Mus musculus) (UniProt Q61009) (assay: mouse SR-BI DiI-HDL uptake blockers – ldlA[mSR-BI] cells, fluorescence, cherry pick, dose response (AID 493194;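 also: CHO cells lacking LDL receptor and overexpressing mouse SR-BI; cellular uptake of fluorescently labeled HDL measured as cell fluorescence; 0% = median of neutral control wells and -100% = median of positive control wells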)). Details: CHO ldlA[mSR-BI] DiI-HDL uptake fluorescence, 3 h; series mostly up to 35 µM; activity change, negative = inhibition: at the top concentration.
Sequence of Scavenger receptor class B member 1 (Mus musculus) (Q61009 whole entry, looked up): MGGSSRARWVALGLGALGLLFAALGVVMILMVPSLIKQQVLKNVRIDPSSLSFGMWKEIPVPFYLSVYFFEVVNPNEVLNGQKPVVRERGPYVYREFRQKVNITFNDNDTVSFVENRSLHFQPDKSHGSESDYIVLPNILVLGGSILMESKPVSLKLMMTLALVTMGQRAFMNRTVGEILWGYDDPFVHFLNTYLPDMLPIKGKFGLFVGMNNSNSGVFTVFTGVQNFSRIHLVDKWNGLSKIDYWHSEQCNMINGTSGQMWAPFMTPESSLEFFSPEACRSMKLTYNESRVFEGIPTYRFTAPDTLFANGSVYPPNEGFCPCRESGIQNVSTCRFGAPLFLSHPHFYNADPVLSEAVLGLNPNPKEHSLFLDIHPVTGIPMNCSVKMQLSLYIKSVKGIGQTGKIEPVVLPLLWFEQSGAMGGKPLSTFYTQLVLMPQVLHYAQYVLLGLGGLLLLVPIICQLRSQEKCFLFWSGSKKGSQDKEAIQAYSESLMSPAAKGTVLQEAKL

Activity change, negative = inhibition, inactive:
CCCCN(Cc1ccccc1)c1ncnc2nc[nH]c12 25.3%
CC(C)c1cc(CNC(=O)C2CCC(=O)N(CCc3ccc(Cl)cc3)C2)on1 (stereo not drawn) 23.7%
Cc1ccc(-c2nn(-c3ccccc3)cc2/C=C/C(=O)OCC(=O)NC2CC2)o1 -29.3%
COc1cc(C(=S)N2CCCC2)ccc1OC(=O)c1ccc(Cl)cc1[N+](=O)[O-] -29.2%
CC(C)(C)C(=O)Nc1sc2c(c1-c1nc3ccccc3[nH]1)CCCC2 -43.5%
O=C(Nc1ccn(Cc2c(F)c(F)c(F)c(F)c2F)n1)c1ccc(COc2ccccc2Cl)cc1 57.4%
COc1ccc(N2CC(C(=O)NCCC3=CCCCC3)CC2=O)c(OC)c1 (stereo not drawn) -27.6%
COc1ccc2c(c1)OC[C@H]1[C@H]2N2C(=O)c3cc(Cl)ccc3NC(=O)[C@@]2(C)[C@H]1c1ccccc1 6.23%
Cc1ccc(-c2nnc(N3CCC(C)CC3)c3ccccc23)cc1C -45.3%
Cc1ccc(CCNC(=O)C2CCN(C(=O)c3sccc3-n3cccc3)CC2)cc1 -1.91%
COc1ccc([C@H]2/C=C\CN(S(=O)(=O)c3ccc(C)cc3)[C@@H](C)C(=O)N2Cc2ccc(F)cc2)cc1 0.303%
Cc1ccc(C(C(=O)NC(C)(C)C)N(Cc2cccs2)C(=O)c2ccc3c(c2)OCCO3)cc1 (stereo not drawn) 9.72%
COc1ccc(N2CC(C(=O)N3CCN(S(=O)(=O)c4ccc(F)c(F)c4)CC3)CC2=O)c(OC)c1 (stereo not drawn) 20.3%
COC(=O)c1cc2c(ccn2-c2ccc(F)cc2)n1Cc1ccc(C#N)cc1 -6.08%
COC(=O)[C@@]1(Cc2ccc(F)cc2)[C@H]2c3cc(C(=O)N4CCCC4)n(CCCNc4ncc(C(F)(F)F)cc4Cl)c3C[C@H]2CN1C(=O)c1ccccc1 22.1%
CCCC(=O)Nc1ccc(Cl)c(NC(=O)c2ccc(Br)o2)c1 -19.4%
CNc1nc(-c2ccc3c(c2)CCN3C(=O)c2ccccc2F)c(C)s1 -4.41%
CC(=O)NCCC1CCN(C(=O)c2cc(COc3ccc(C)nc3)on2)CC1 7.7%
O=C(Nc1ccc(N2CCOCC2)cc1)c1cccc(S(=O)(=O)N2CCC(Cc3ccccc3)CC2)c1 21.7%
CC(=O)c1cc(C#N)c(SCc2ccccc2C#N)nc1C -9.44%
Cc1nn(Cc2c(Cl)cccc2Cl)c(C)c1NC(=O)CCCn1nc([N+](=O)[O-])c(Cl)c1C -20.3%
CNc1nc(-c2ccc3c(c2)CCN3C(=O)CC(C)(C)C)c(C)s1 -8.51%
Cc1ccc(-c2cc(C(F)F)n3ncc(C(=O)N4CCN(c5cccc(C)c5C)CC4)c3n2)cc1 10.1%
COc1ccccc1-n1cnc2cc(NCc3ccco3)ccc21 -0.766%
Cc1cccc(N2CCN(C(=O)CN(C)S(=O)(=O)c3ccc4c(c3)CCC(=O)N4)CC2)c1C 22.7%
N#Cc1ccccc1S(=O)(=O)N1CCN(C(=O)C2CC(=O)N(c3ccc4c(c3)OCCO4)C2)CC1 (stereo not drawn) -4.49%
O=C(O)c1cc(N2C(=O)C=CC2=O)cc(N2C(=O)C=CC2=O)c1 67.2%
CCc1cc(=O)oc2c3c(cc(OCC(=O)NCc4ccco4)c12)OC(C)(C)CC3 -15.8%
CCOc1ccccc1NC(=O)N1C2CCCC1CC(NC(=O)C1CC1)C2 (stereo not drawn) 31.7%
CCOc1ccccc1COC(=O)c1cccc(-n2cnnn2)c1 -9.83%
COc1ccc(N2CCN(C(=O)c3cc(=O)[nH]c4ccccc34)CC2)cc1 -23.9%
CCOC(=O)CSc1c(-c2ccc(Cl)cc2)[nH]c2ccccc12 7.74%
COc1ccc(NC(=O)C2CCN(C(=O)c3ccc(OC)cc3)CC2)cc1 32.3%
CNc1sc(C(=O)c2cccs2)c(N)c1-c1nc2ccccc2s1 -39.9%
CCCOC1CCCN(C(=O)c2cc(COc3cncc(Cl)c3)on2)C1 (stereo not drawn) 27.2%
O=C(OCCNc1ncc(C(F)(F)F)cc1Cl)c1ccc(S(=O)(=O)N2CCOCC2)cc1 6.42%
O=C(Nc1ccccc1)c1ccc2c(c1)CCN2S(=O)(=O)c1ccccc1 -4%
O=C(c1ccc(S(=O)(=O)NCc2ccco2)cc1)N1CCN(Cc2ccccc2)CC1 -36.1%
